The record followed here is ChEMBL document CHEMBL1157539, “Thousands of chemical starting points for antimalarial lead identification” (Nature, 2010).

The term Inhibition denotes the change of the read-out against control, counted positive when it falls.

Holding throughout (assay type): functional
For test [1], the system named is Plasmodium falciparum. The test is described as follows: GSK_TCMDC: Inhibition of Plasmodium falciparum 3D7 in whole red blood cells, using parasite LDH activity as an index of growth. Test compounds present at 2uM.
The test system of test [2] is Plasmodium falciparum. The test can be described thus: GSK_TCMDC: Inhibition of Plasmodium falciparum Dd2 in whole red blood cells, using parasite LDH activity as an index of growth. Test compounds present at 2uM.
Test [3] deals with HepG2. The test can be described thus: GSK_TCMDC: Percent inhibition of human HepG2 cell line. Test compounds present at 10uM.

As for `COc1cc(-c2cc3cc(Cl)c(Cl)cc3[nH]2)ccc1C(=O)NCCC1CCCN1C.O=C(O)C(F)(F)F` (stereo not drawn), the Inhibition in test [1] came to 91%; in test [2], 41%; in test [3] it was 20%.
Regarding `Cc1ccc(Cn2cnc3cc(C(=O)Nc4ccc(-c5ccc(CN(C)C)cc5)cc4)ccc3c2=O)o1`, the Inhibition in test [1] is reported as 82%; in test [2], 12%; in test [3] it was 43%.
Taken in the same sequence, the figures for `O=C(O)C(F)(F)F.Oc1ccc(CCNc2nc(NCCCOc3ccccc3-c3ccncc3)nc(N3CCNCC3)n2)cc1` were 96%, 0% and 8%.
Taken in the same sequence, the figures for `NCCCNc1nc(Nc2cccc(C(N)=O)c2)c2c(=O)[nH]ccc2n1.O=C(O)C(F)(F)F` were 99%, 49% and 9%.
In the same order, the values of `CCc1ccnc2c(N3CCCC3=O)cc(C(=O)N[C@@H](Cc3ccccc3)[C@H](O)CNC3CCOCC3)cc12.O=CO` are 99%, 98% and 2%.
On to `CC(C)C(=O)NC(c1cccs1)c1cc(Cl)c2cccnc2c1O` (stereo not drawn), for which the figures for the Inhibition in test [1], in test [2] and in test [3] were 91%, 91% and 23%, respectively.
In the case of `COc1ccc(NC(=O)Nc2ccc(Nc3nc(C)cc(N(C)C)n3)cc2)cc1`, the Inhibition in test [1] amounted to 100%; in test [2] it was 99%; in test [3], 11%.
Taken in the same sequence, the figures for `CC(=O)c1cccc(NC(=O)N2CCCN(CCCCCNC(=O)/C=C/c3ccc(Cl)c(Cl)c3)CC2)c1` were 93%, 0% and 13%.
Taken in the same sequence, the figures for `O=C(/C=C/c1ccc(Cl)c(Cl)c1)NCCCCCCN1CCCN(C(=O)Nc2cccc(Cl)c2)CC1` were 94%, 2% and 26%.
In the same order, the values of `CCOC(=O)c1ccc(NC(=O)Nc2cccc(-c3cccc(-c4nc5cccc(C)c5[nH]4)c3)c2)cc1` are 100%, 99% and 37%.
Take `CCCN(CCC)CCCNc1ccc(C(=O)Nc2ccc(OCC)cc2)cc1[N+](=O)[O-]`: the Inhibition in test [1] turned out to be 89%; in test [2] it was 2%; in test [3] it was 7%.
On to `C=CCOC1OC(COC(c2ccccc2)(c2ccccc2)c2ccccc2)C(OC(C)=O)C(OC(C)=O)C1NC(C)=O` (stereo not drawn), for which the figures for the Inhibition in test [1], in test [2] and in test [3] were 93%, 66% and 0%, respectively.
For the molecule `CC(=O)Nc1ccc(Nc2cc(C)nc(Nc3ccc(NC(C)=O)cc3)n2)cc1`, the results for the Inhibition in test [1], in test [2] and in test [3] were 99%, 65% and 4%, respectively.
Taken in the same sequence, the figures for `Cc1ccccc1N1CCN(c2ccc(C(=O)Nc3ccccc3)cc2)CC1` were 89%, 91% and 22%.
`COc1cc(OC)c(NC(=O)Nc2ccnc3ccccc23)cc1Cl`: the results for the Inhibition in test [1], in test [2] and in test [3] were 97%, 9% and 19%, respectively.
For the molecule `Br.N=C(N)Nc1nc(-c2cccc(NC(=O)C(F)(F)F)c2)cs1`, the values for the Inhibition in test [1], in test [2] and in test [3] were 94%, 24% and 0%, respectively.
Taken in the same sequence, the figures for `CCCC(C)NC(=O)[C@H](CC1CCCCC1)NC(=O)c1ccc(O)c(-c2cccc(C(F)(F)F)c2)c1` (stereo partly drawn) were 100%, 98% and 0%.
In the same order, the values of `Nc1nc2c(cnn2CCCCCCCP(=O)(O)O)c(=O)[nH]1` are 94%, 91% and 0%.
Taken in the same sequence, the figures for `CC(C)C(C(=O)n1ncc2c3c(N)nc(N)nc3ccc21)C(C)C` were 98%, 8% and 67%.
Consider `CCC(C)NS(=O)(=O)c1ccc2nc(Nc3cccc(SC)c3)n(C(C)C(C)C)c2c1` (stereo not drawn), for which the Inhibition in test [1] amounted to 94%; in test [2], 70%; in test [3], 0%.
Consider `O=C(O)C(F)(F)F.O=S(=O)(/C=C/c1ccccc1)N(Cc1ccc(-c2ccc(CNCCc3ccccc3)cc2)cc1)CC1CCCCN1` (stereo not drawn), for which the results for the Inhibition in test [1], in test [2] and in test [3] were 100%, 96% and 99%, respectively.
Taken in the same sequence, the figures for `O=C(Nc1ccc(C(F)(F)F)cc1)c1cccc(S(=O)(=O)NCC2CCCN(CC3CCCCC3)C2)c1.O=C(O)C(F)(F)F` (stereo not drawn) were 97%, 4% and 27%.
Taken in the same sequence, the figures for `CN1CCN(CCNc2c3ccccc3nc3ccc4ccccc4c23)CC1.Cl` were 99%, 99% and 22%.
Taken in the same sequence, the figures for `Cc1ccnc(NC(=O)c2cc(-c3cccc([N+](=O)[O-])c3)nc3onc(C)c23)c1` were 91%, 44% and 5%.
On to `C/C=C/COc1ccc2ccccc2c1CNCCCCCCCCNCc1c(OC/C=C/C)ccc2ccccc12.CS(=O)(=O)O.O`, for which the Inhibition is 87% in test [1], 86% in test [2] and 100% in test [3].
With `COc1cc2ccccc2c(OC)c1CNCCCCCCNCc1c(OC)cc2ccccc2c1OC.CS(=O)(=O)O`, the results for the Inhibition in test [1], in test [2] and in test [3] were 93%, 91% and 100%, respectively.
In the same order, the values of `Cc1nc(-c2cccc(Nc3nccc(NCC(O)c4ccccc4)n3)c2)cs1` (stereo not drawn) are 99%, 82% and 43%.
Taken in the same sequence, the figures for `COc1ccc(NC(=O)c2ccc(NC(=O)c3ccc(Cl)cc3)cc2)cc1N1CCN(C)CC1` were 98%, 40% and 23%.
Taken in the same sequence, the figures for `CNC(=O)c1cnc(Nc2ccc(N3CCN(C)CC3)cc2)nc1Nc1cccc([N+](=O)[O-])c1.O=C(O)C(F)(F)F` were 100%, 100% and 31%.
For the molecule `CC(C)CNCc1cccc(-c2cccc(CN(CCCN3CCN(C)CC3)C(=O)NC3CCCCC3)c2)c1.O=C(O)C(F)(F)F`, the Inhibition stood at 100% in test [1], 84% in test [2] and 16% in test [3].
In the same order, the values of `CCN(CCCN1CCCCC1)c1cc(C)nc(Nc2ccc(F)c(C(F)(F)F)c2)n1.O=C(O)C(F)(F)F` are 100%, 93% and 32%.
